Assay results from the supplement of paper PMC9492666.
Counter-ions that a name gives are not always drawn.

Assays:
HCC1937 = assay: relative cell viability, compound alone, vs DMSO (fraction of DMSO control); higher = less growth inhibition; details: 72 h
MDA-MB-231 = assay: as above; details: 72 h
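Note: viability read out with the CCK-8 kit in 96-well plates, screening a set of 303 compounds acting on lipid metabolism targets.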

Compound | relative cell viability (HCC1937) | relative cell viability (MDA-MB-231)
O=C(O)c1cccc(N=Nc2c(O)[nH]c3ccc(S(=O)(=O)NCc4ccc(F)cc4)cc23)c1 | 0.885 | 0.938
C[C@@H]1OCC2(CCN(c3cnc(Sc4ccnc(N)c4Cl)c(N)n3)CC2)[C@@H]1N | 0.896 | 0.996
CC(C)n1c(/C=C/C(O)CC(O)CC(=O)O)c(-c2ccc(F)cc2)c2ccccc21 (stereo unspecified) [Fluvastatin sodium salt] | 0.924 | 0.863
C/C=C(\CC[C@@H](C)[C@H]1CC[C@H]2[C@@H]3CC=C4C[C@@H](O)CC[C@]4(C)[C@H]3CC[C@]12C)C(C)C [Fucosterol] | 1 | 0.968
N#Cc1c(O)c2c(-c3ccc(-c4ccccc4O)cc3)csc2[nH]c1=O | 0.719 | 0.907
Oc1ccc(/C=C/c2cc(O)cc(O)c2)cc1 [Resveratrol] | 0.67 | 0.755
COc1ccc(-c2cc(=O)c3c(O)c(OC)c(OC)c(OC)c3o2)cc1OC | 0.699 | 0.82
CCCc1c(OCCCOc2ccc(OCC(=O)O)cc2)ccc(C(C)=O)c1O | 0.943 | 1.07
O=C1c2cccc(O)c2C(=O)c2c(O)cccc21 [Antrapurol] | 0.699 | 0.808
CC(C)(CCCCCC(O)CCCCCC(C)(C)C(=O)O)C(=O)O | 0.598 | 0.886
C[C@@H]1O[C@@H](O[C@H]2[C@H](Oc3cc(O)c4c(c3)O[C@H](c3ccc(O)cc3)CC4=O)O[C@H](CO)[C@@H](O)[C@@H]2O)[C@H](O)[C@H](O)[C@H]1O [Naringin] | 1.24 | 0.892
CC(C)(Oc1ccc(C2CC2(Cl)Cl)cc1)C(=O)O (stereo unspecified) [Ciprofibrate] | 1.15 | 0.937
O=C1C(SCCO)=C(SCCO)C(=O)c2ccccc21 | 0.777 | 0.875
O=C(OC(C(F)(F)F)C(F)(F)F)N1CCC(C(O)(c2ccc3c(c2)OCO3)c2ccc3c(c2)OCO3)CC1 | 1.06 | 0.855
CCCCCCCCCc1ccc(B(O)O)cc1 [4-Nonylphenylboronic acid] | 1.01 | 1.08
Nc1ccc(C(=O)O)c(O)c1 [Aminopar] | 1.1 | 0.911
C[C@H](CCC(=O)O)[C@H]1CC[C@H]2[C@@H]3CC[C@@H]4C[C@H](O)CC[C@]4(C)[C@H]3CC[C@]12C [Lithocholic acid] | 1.16 | 0.99

Compound | relative cell viability (HCC1937) | relative cell viability (MDA-MB-231)
c1ccc([C@H]2CN3CCSC3=N2)cc1 [Levamisole hydrochloride] | 0.815 | 0.887
COc1ccc2c(=O)c(-c3ccccc3)coc2c1 [7-Methoxyisoflavone] | 0.594 | 0.859
C[C@H](CCC(=O)O)[C@H]1CC[C@H]2[C@@H]3C[C@H](O)[C@@H]4C[C@H](O)CC[C@]4(C)[C@H]3CC[C@]12C [Hyodeoxycholic acid] | 0.929 | 1.02
C=C(C)[C@@H]1CCC2=CC(=O)C[C@@H](C)[C@]2(C)C1 [Nootkatone] | 0.882 | 1.02
COC(=O)c1sccc1S(=O)(=O)Nc1ccc(Nc2ccccc2)cc1OC | 0.795 | 0.871
C[C@H]1N=C(N(C)C)N=C(N)N1 [Imeglimin hydrochloride] | 0.912 | 0.838
O=C(O)CCn1c2c(c3ccccc31)C[C@H](NS(=O)(=O)c1ccc(F)cc1)CC2 [Ramatroban] | 0.711 | 0.841
COC(=O)c1cc(Cl)c(O)c(S(=O)(=O)Nc2cc(-c3ccccc3)c(F)cc2F)c1 | 0.737 | 0.833
O=C(Nc1ccccc1)c1cc([N+](=O)[O-])ccc1Cl | 1.08 | 1.03
Cc1cccc(Nc2cc(Cl)nc(SCC(=O)O)n2)c1C [Pirinixic Acid] | 0.824 | 0.88
Nc1cccc(S(=O)(=O)N2CCCN(S(=O)(=O)c3ccc4c(c3)OCCO4)CC2)c1 | 0.881 | 1.01
CC(C)(O)c1ccccc1CC[C@@H](SCC1(CC(=O)O)CC1)c1cccc(/C=C/c2ccc3ccc(Cl)cc3n2)c1 [Montelukast] | 0.789 | 0.857
CC(C)c1onc(-c2c(Cl)cccc2Cl)c1COc1ccc(/C=C/c2cccc(C(=O)O)c2)c(Cl)c1 | 1.03 | 0.968
CS(=O)(=O)c1ccc(-c2nnc(/C=C/c3nnc(-c4ccc(C#N)cc4)o3)n2-c2ccccc2Cl)nc1 | 1.07 | 0.851
O=C(c1ccc(-c2nc3ccc(F)cc3o2)cc1)N1CCN(C(=O)C2(O)CC2)CC1 | 0.831 | 0.918
CCC(=O)Nc1cccc(Oc2nc(Nc3ccc(N4CCN(C)CC4)cc3OC)ncc2Cl)c1 | 0.48 | 0.559
